Test results from PubChem BioAssay AID1159580 (chemical genetic matrix, 2015).
Several values for one entry are separate records, joined by “and”; a condition that tells them apart may be missing. Equal values may be shown once. The whole screen tested about 5,500 compounds, of which about 2,000 (36%) were called active. Inconclusive results (about 18%) are left out. Cut-off read from the data, not from the text of the source: active = normalized growth mostly below about 0.91 (no sharp cut-off); inconclusive = no clear call, values can overlap the other calls; inactive = mostly above about 0.92. This is one part of the list.

Assay: chemical genetic growth profiling, strain panel (AID 1159580);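 note: tested at 20 µM; growth read once vehicle control cultures reached saturation at 30 °C; 1 = growth at the plate median or of vehicle wells; lower values mean less growth of the strain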
Details: S. cerevisiae deletion strains, growth OD

Measured: normalized growth

CC(=O)Nc1nnc(S(N)(=O)=O)s1
active: locus YDL035C, strain GPR1, stronger effect = lower value 0.538 | locus YDL074C, strain BRE1, stronger effect = lower value 0.709 | locus YDL101C, strain DUN1, stronger effect = lower value 0.878 | locus YDL134C, strain PPH21, stronger effect = lower value 0.621 | locus YDL192W, strain arf1, stronger effect = lower value 0.915 | locus YDR162C, strain NBP2, stronger effect = lower value 0.126 | locus YDR318W, strain mcm21, stronger effect = lower value 0.917 | locus YEL061C, strain CIN8, stronger effect = lower value 0.728 | locus YER167W, strain BCK2, stronger effect = lower value 0.748 | locus YGL086W, strain mad1, stronger effect = lower value 0.864 | locus YGL248W, strain PDE1, stronger effect = lower value 0.585 | locus YGR078C, strain PAC10, stronger effect = lower value 0.477 | locus YGR135W, strain pre9, stronger effect = lower value 0.81 | locus YHR129C, strain ARP1, stronger effect = lower value 0.728 | locus YIL066C, strain RNR3, stronger effect = lower value 0.24 | locus YIL073C, strain SPO22, stronger effect = lower value 0.202 | locus YJL187C, strain SWE1 (second series), stronger effect = lower value 0.793 | locus YJR043C, strain POL32, stronger effect = lower value 0.398
0.707 (active) and 1 (inactive): locus YHR030C, strain SLT2, stronger effect = lower value
0.773 (active) and 0.995 (inactive): locus YJL095W, strain BCK1, stronger effect = lower value
inactive: locus YAL013W, strain DEP1, stronger effect = lower value 0.987 | locus YAL021C, strain ccr4, stronger effect = lower value 1 | locus YAL026C, strain drs2, stronger effect = lower value 1 | locus YAL030W, strain snc1, stronger effect = lower value 1.02 | locus YAL040C, strain CLN3, stronger effect = lower value 0.992 | locus YBL061C, strain skt5, stronger effect = lower value 1.01 | locus YBR009C, strain hhf1, stronger effect = lower value 0.991 | locus YBR021W, strain FUR4, stronger effect = lower value 0.944 | locus YBR023C, strain chs3, stronger effect = lower value 1.01 | locus YBR171W, strain sec66, stronger effect = lower value 1.02 | locus YBR229C, strain ROT2, stronger effect = lower value 0.95 | locus YBR231C, strain swc5, stronger effect = lower value 1.01 | locus YBR279W, strain paf1, stronger effect = lower value 1.01 | locus YCL011C, strain gbp2, stronger effect = lower value 1.02 | locus YCL016C, strain dcc1, stronger effect = lower value 1 | locus YCL029C, strain bik1, stronger effect = lower value 0.987 | locus YCL061C, strain MRC1 (second series), stronger effect = lower value 0.999 | locus YCL069W, strain vba3, stronger effect = lower value 1.02 | locus YCR088W, strain abp1, stronger effect = lower value 1.01 | locus YDL005C, strain med2, stronger effect = lower value 0.997 | locus YDL040C, strain nat1, stronger effect = lower value 1.01 | locus YDL185W, strain tfp1, stronger effect = lower value 0.998 | locus YDR001C, strain nth1, stronger effect = lower value 1.01 | locus YDR069C, strain doa4, stronger effect = lower value 1.01 | locus YDR101C, strain arx1, stronger effect = lower value 0.998 | locus YDR137W, strain rgp1, stronger effect = lower value 1 | locus YDR159W, strain sac3, stronger effect = lower value 0.99 | locus YDR195W, strain ref2 1.01 | locus YDR297W, strain sur2, stronger effect = lower value 1.01 | locus YDR334W, strain swr1, stronger effect = lower value 1.01 | locus YDR335W, strain msn5, stronger effect = lower value 1 | locus YDR388W, stronger effect = lower value 0.959 | locus YDR392W, strain spt3, stronger effect = lower value 1 | locus YDR502C, strain sam2, stronger effect = lower value 0.943 | locus YEL003W, strain gim4, stronger effect = lower value 1.01 | locus YEL037C, strain rad23, stronger effect = lower value 1.02 | locus YEL061C, strain CIN8 (second series), stronger effect = lower value 1.02 | locus YER002W, strain NOP16, stronger effect = lower value 1.03 | locus YER015W, strain faa2, stronger effect = lower value 0.997 | locus YER016W, strain bim1, stronger effect = lower value 0.99 | locus YER110C, stronger effect = lower value 1.01 | locus YER111C, strain swi4, stronger effect = lower value 1.01 | locus YER155C, strain BEM2 (second series), stronger effect = lower value 1.03 | locus YER155C, strain BEM2, stronger effect = lower value 1.01 | locus YFR010W, strain ubp6, stronger effect = lower value 1.03 | locus YGL078C, strain dbp3, stronger effect = lower value 1 | locus YGL167C, strain pmr1, stronger effect = lower value 1.01 | locus YGL173C, strain kem1, stronger effect = lower value 1.02 | locus YGL227W, strain vid30, stronger effect = lower value 1.01 | locus YGL240W, strain doc1, stronger effect = lower value 1.01 | locus YGL253W, strain hxk2, stronger effect = lower value 1.01 | locus YGR252W, strain gcn5, stronger effect = lower value 0.824 | locus YHR013C, strain ard1, stronger effect = lower value 1.02 | locus YHR027C, strain rpn1, stronger effect = lower value 0.999 | locus YHR079C, strain IRE1 (second series), stronger effect = lower value 0.996 | locus YHR079C, strain IRE1, stronger effect = lower value 0.969 | locus YHR094C, strain hxt1, stronger effect = lower value 0.985 | locus YHR142W, strain chs7, stronger effect = lower value 1.01 | locus YHR200W, strain rpn10, stronger effect = lower value 0.985 | locus YIL125W, strain kgd1, stronger effect = lower value 1.01 | locus YIR030C, strain dcg1, stronger effect = lower value 1.01 | locus YJL092W, strain hpr5, stronger effect = lower value 1.02 | locus YJL095W, strain BCK1 (second series), stronger effect = lower value 1.01 | locus YJL115W, strain asf1, stronger effect = lower value 1.02 | locus YJL129C, strain trk1, stronger effect = lower value 1.02 | locus YJL134W, strain LCB3, stronger effect = lower value 0.938 | locus YJL154C, strain vps35, stronger effect = lower value 1.02 | locus YJL164C, strain tpk1, stronger effect = lower value 1 | locus YJL166W, strain qcr8, stronger effect = lower value 1.01 | locus YJL168C, strain set2, stronger effect = lower value 0.979 | locus YJR066W, strain TOR1, stronger effect = lower value 0.97 | locus YJR075W, strain HOC1, stronger effect = lower value 1.01
